Results as given in ChEMBL document CHEMBL3988442, “University of Dundee, Small-Polar-MMV Screening Library” (2021).
In all, about 69,000 compounds went through this assay and about 950 (1.4%) showed an effect of 50% or more. For the sample, strong results were picked, then their nearest neighbours and some compounds at random.

test system: Mycobacterium tuberculosis; experiment: Cornell M. t heat shock assay; assay type: functional, organism-based; design: dose or concentration left out as unconfirmed; also: in the data most compounds retested in dose-response had high values

Compound	Percent Effect [%]
CNc1cncc(C2CCCN2Cc2ccccn2)n1 (stereo not drawn)	-4.503
CCCC(=O)N(CCCN1CCOCC1)c1nc2c(C)c(C)ccc2s1.Cl	46.86
COc1cc(C(=O)NS(=O)(=O)c2cncc(Br)c2)cc(Cl)c1OC	-14.73
Cn1ccc(C(=O)N2C[C@H]3CCC[C@@]3(COCc3cccnc3)C2)n1.O=C(O)C(F)(F)F	-13.25
CN(C)[C@@H]1CCN(C(=O)CC2CC2)[C@H]1Cc1cnn(C)c1.O=C(O)C(F)(F)F	1.412
CCN1CC(O)CN(C(=O)c2ccc(SC)cc2)CC1=O (stereo not drawn)	25.41
Cc1cc(N(C)Cc2c(C)noc2C)n2nc(C)c(C)c2n1	-31.35
Cl.O=C(Nc1nc2c(s1)CNCC2)NC1CCCC1	102.9
Cc1ccc(CN2CCc3c(COCC4CC4)nn(C)c3C2)s1.O=C(O)C(F)(F)F	-29.84
CN1CCCC1c1cncc(C(=O)NCCN2CCCCC2)n1 (stereo not drawn)	-9.497
CCc1cc(N2CCC(n3cc(C(=O)NC4CC4)nn3)CC2)ncn1	51.27
CCc1ccc(CN(CCN(C)C)Cc2ccc(C)s2)nc1	88.98
O=C(O)C(F)(F)F.O=C(c1ccco1)N1CC2(CCNCC2)c2cc(Cl)ccc21	-24.85
CC(C)CCN1C2(CCN(Cc3nccs3)C2)c2ccccc2S1(=O)=O.O=C(O)C(F)(F)F (stereo not drawn)	47.98
c1ccc(-c2nc(CN3CCn4c(nnc4C4CC4)C3)cs2)cc1	10.73
Cc1cc(Nc2cnccn2)cc(C2CCCN2)n1 (stereo not drawn)	-16.58
CN(C)CCN1C(=O)C2(CCN(CC3CC3)CC2)c2ccccc21.O=C(O)C(F)(F)F.O=C(O)C(F)(F)F	2.693
CN(Cc1ncc(C(C)(C)C)o1)CC1CCCN1c1cccnn1 (stereo not drawn)	66
O=C(N[C@@H]1CN(Cc2ccccc2)C[C@@H]2CCCO[C@@H]21)C1CC1.O=C(O)C(F)(F)F	-8.331
N#Cc1ncn(CC(=O)Cc2c(F)cccc2Cl)n1	85.52
COCCN1C[C@@H]2CN(Cc3ccc(C)s3)CCC[C@]2(C(=O)O)C1.O=C(O)C(F)(F)F.O=C(O)C(F)(F)F	-29.4
Cn1cc(-c2nc(CNCCn3cccn3)cs2)cn1	-4.068
CCOc1ccnc(N2CCN(Cc3ncccc3C)CC2)n1	17.62
Cc1cccc(-c2nnn3c2COC(CNCc2nccs2)C3)c1.O=C(O)C(F)(F)F (stereo not drawn)	-29.09

Compound	Percent Effect [%]
O=C(O)C(F)(F)F.O=C(O)C(F)(F)F.c1cncc(N2CCCC3(CN(Cc4cccs4)CCO3)C2)c1 (stereo not drawn)	-18.25
Cc1noc(NC(=O)c2cccc(Br)c2)n1	106.8
COCCNC(=O)CCc1c(C)nn(-c2nc(C)c(C)c(=O)[nH]2)c1C	37.18
Cc1nc(Nc2nnc(C)s2)cc(C2CCCN2C2CCCC2)n1 (stereo not drawn)	-11.05
Cc1cccnc1CN(C)C(C(=O)O)c1ccc(-c2ccn[nH]2)cc1 (stereo not drawn)	46.05
CC(=O)N1N=C(c2cccs2)OC1C(=O)NCCc1cccc(Cl)c1 (stereo not drawn)	62.85
COc1ccc(-c2nc(CNCCn3cccn3)cs2)cc1	106.9
Cc1ccc([C@]2(O)CC[C@H]3CN(Cc4cccc(Cl)c4Cl)C[C@H]32)nc1.O=C(O)CC(O)(CC(=O)O)C(=O)O	90.52
CN(C)CCOCC1CN(Cc2ccoc2)Cc2nnn(C)c21.O=C(O)C(F)(F)F.O=C(O)C(F)(F)F (stereo not drawn)	-17.74
Fc1cccc(CN2CCC(c3noc(-c4ccccn4)n3)CC2)c1F	12.47
CNc1cncc(C2CCCN2Cc2cccc(C)n2)n1 (stereo not drawn)	0.9246
c1ccc(Cn2ccnc2CN2CCCC2c2noc(C3CC3)n2)cc1 (stereo not drawn)	104.2
CN1[C@H](CN2CCCC2)C[C@@H]2CN(C(=O)Cc3ccsc3)CC[C@@H]21.O=C(O)C(F)(F)F.O=C(O)C(F)(F)F	-7.166
CCn1nc(C)c(CN(CCOC)Cc2ccccn2)c1C	-2.912
CNC(=O)c1cn2cc(-c3ccccc3Cl)n(CC3CC3)c(=O)c2n1	12.71
CN(C)C(C)(C)CNC(=O)C(C)(C)c1ccccc1F	97.79
O=C(O)C(F)(F)F.O=C(O)C(F)(F)F.O=C(O)C(F)(F)F.c1ccc(CN2CCCC3(CCN(Cc4cccs4)C3)C2)nc1 (stereo not drawn)	0.0284
CC1CN(CC(=O)NC2CCCC2)CCN1c1ccc2nncn2n1 (stereo not drawn)	176.2
CC(C)NC(=O)C1(CC2CC(c3ccc(F)cc3)=NO2)CCNCC1.O=C(O)CC(O)(CC(=O)O)C(=O)O (stereo not drawn)	-19.28
Cc1oc(-c2ccccc2)nc1C(=O)NC1=NCCS1	105.4
Cc1ccccc1N1CCN(c2nc(N(C)C)nc3c2CCNC3)CC1	99.74
N#Cc1cccc(OC23CCCN(CC2)C3)c1 (stereo not drawn)	-19.96
O=C(NCCc1cccs1)[C@H]1CO[C@H]2CCNC[C@H]2C1.O=C(O)C(F)(F)F	0.5431
CN(C)CC(=O)N1CCC2(CC1)CN(c1ccsc1)C(=O)CO2.O=C(O)C(F)(F)F	-14.58

Compound	Percent Effect [%]
CCn1nc(C)c(CNC(=O)c2nnc3ccc(Cl)cc3n2)c1C	42.92
O=C(O)C(F)(F)F.O=C1C[C@H]2[C@@H](CCN2C(=O)Cc2cccs2)N1Cc1cccnc1	-27.42
Cc1cccc(NC(=O)N2CCCn3cnc(CN(C)C(C)C)c3C2)c1.O=C(O)C(F)(F)F	-43.51
CCOCC1CN(Cc2cccnc2)Cc2nn(C)cc21.O=C(O)C(F)(F)F.O=C(O)C(F)(F)F (stereo not drawn)	-34.52
CCn1ncc2c1C(COC)N(C(=O)c1cccs1)CC2.O=C(O)C(F)(F)F (stereo not drawn)	19.39
Cc1cc(N(C)C)nc(C2CCNC2)n1.Cl.Cl (stereo not drawn)	-43.84
CO[C@@H]1CC[C@H]2[C@H]1OCCN2CC1CC1.O=C(O)C(F)(F)F	-34.92
COc1cccc(CN2C[C@@H]3COC[C@]3(COCc3ccccn3)C2)c1.O=C(O)C(F)(F)F.O=C(O)C(F)(F)F	-27.12
COCCC(=O)N1CCCC2(CCCN2Cc2ccccc2F)C1.O=C(O)C(F)(F)F (stereo not drawn)	-33.92
CN(CC(=O)N(C)C1CCCCC1)Cc1nc2c(cnn2C)c(=O)[nH]1	-5.559
CN1CCCN(C(=O)c2ccc3c(c2)nc(N2CCOCC2)n3C)CC1	98.19
CC(C)NC(=O)c1ccc2c(c1)C1(CCN(C(C)C)CC1)C(=O)N2.O=C(O)C(F)(F)F	-33.29
CC(CCc1ccco1)NC(=O)Nc1cc(C(F)(F)F)c[nH]c1=O (stereo not drawn)	102.3
CCCN(C(=O)c1ccccn1)c1nc2c(s1)CCc1c-2cnn1C	103.2
Cc1ccc(CN(CCCN2CCOCC2)Cc2cncn2C)o1.O=C(O)CC(O)(CC(=O)O)C(=O)O	7.314
Cn1cc(C2CCCN2CCCn2c(=O)oc3ccccc32)cn1 (stereo not drawn)	-2.71
NCC(=O)N1CCC(c2cncc(Oc3cccnc3)n2)CC1	-6.248
COc1ccc(CN(Cc2cncn2C)CC2CCCO2)cc1.O=C(O)CC(O)(CC(=O)O)C(=O)O (stereo not drawn)	1.542
CC[C@H]1CN2CC[C@H]1C[C@@H]2CNC(=O)Nc1ccc(Br)cc1	4.849
O=C(O)C(F)(F)F.O=C(O)C(F)(F)F.c1cc(CN2C[C@@H]3OCCN(CC4CCCO4)[C@@H]3C2)cs1 (stereo partly drawn)	-21.3
FC1(F)CCN(Cc2ccncc2)CC12CCN(c1cccnc1)C2.O=C(O)C(F)(F)F.O=C(O)C(F)(F)F.O=C(O)C(F)(F)F (stereo not drawn)	-5.593
COC(=O)Cn1c(=O)nc2n1C(=O)N(c1ccc(Br)cc1)C2	18.41
COc1ccnc(CN2CCCC(CCc3ccc(F)cc3)C2)c1OC (stereo not drawn)	80.3
Cl.O=C(N1CCCC1)C1(Cc2ccc(-c3cccs3)cc2)CCNC1 (stereo not drawn)	-20.63

Compound	Percent Effect [%]
CCN(Cc1ccncc1)c1cc(C2CCNCC2)nc(C)n1	-13.1
CCOc1cccc(C(=O)Nc2ccn(CC)n2)c1	10.2
CC(C)Cn1c(=O)nc2n1C(=O)N(c1ccc(F)cc1)C2	4.992
CCc1ccc2c(C3CN(S(C)(=O)=O)C3)ncn2c1	-5.732
CCOC1COC2(CCN(Cc3cccc(C#N)c3)CC2)C1.O=C(O)C(F)(F)F (stereo not drawn)	-5.189
CC(=O)N1CCC2(CC1)COCCN2Cc1ccc(F)cc1.O=C(O)C(F)(F)F	-4.953
CCCn1cc(-c2cc(-c3cnc(OC)nc3)c(C#N)c(N)n2)c(C)n1	100.5
COC[C@]12COC[C@H]1CN(Cc1ccc3c(c1)OCO3)C2.O=C(O)C(F)(F)F	-2.808
Cn1cc(CN2CCC3(CC2)CCN(C(=O)c2cscn2)CC3)cn1.O=C(O)C(F)(F)F	-25.9
COC[C@]1(O)CCN(Cc2c[nH]c(CC3CCCC3)n2)CC1(C)C	-12.53
Cn1cc(C[C@H]2[C@H](O)CCN2CC2CC2)cn1.O=C(O)C(F)(F)F	6.686
CNC(C)Cc1ccccc1Sc1ccc(O)cc1.Cl (stereo not drawn)	5.856
CNC(=O)[C@H]1CO[C@H]2CCN(Cc3ccc4ccccc4n3)C[C@H]2C1.O=C(O)C(F)(F)F.O=C(O)C(F)(F)F	-6.104
O=C(N1CCOCC1)N1C(CN2CCOCC2)[C@]2(O)CC[C@H]1CC2 (stereo partly drawn)	2.205
O=C(O)C(F)(F)F.O=C(O)C(F)(F)F.c1cncc(OC[C@]23COC[C@H]2CN(Cc2ccsc2)C3)c1	-29.89
Cc1cc(NC2CCN(c3ccc(F)cc3)CC2)n2nc(C)cc2n1	11.63
O=C(Nc1ccccn1)c1nc(N2CCCC2)ncc1Cl	-2.485
Cl.O[C@@H]1CN(Cc2cccc(F)c2)CC[C@H]1NCc1ccccn1	14.29
OCC1CCN(c2ccc(NCc3ccsc3)nc2)CC1	11.8
Cc1cnccc1NC(=O)CCc1ccsc1	-21.59
CSCCC(O)C(=O)N1CCN(Cc2cccc(Cl)c2)CC1 (stereo not drawn)	31.13
